Screening results deposited in PubChem BioAssay by National Center for Advancing Translational Sciences (NCATS).
SW480 rereplic: DNA re-replication induction in SW480 cells; SW480 DNA re-replication, Hoechst DNA content imaging, 48 h; Potency, µM (titrated, usually from 46.1 µM), inactives show at the top dose re-replication activation, hits mostly activators; 340,000 tested, 1.8% active; further: potency means the concentration at half of the fitted maximal effect; % of control where 0% means no effect; nearly all actives have a fitted effect of over 55% in size
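SW480 cells exposed to compounds for 48 hr at 37 C, 5% CO2, then Hoechst-stained 40 min. Nuclear DNA content imaged by fluorescence scanning (405 nm excitation, 500-530 nm emission); re-replication scored as increased high-intensity nuclei.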
KB-3-1 cytotox: KB-3-1 parental cell cytotoxicity; KB-3-1 viability, CellTiter-Glo ATP luminescence, 72 h; Potency, µM (highest dose often 46.1 µM), most hits filed as cytotoxic; 400,000 tested, 1.4% active; AID 1347075; further: potency means the concentration at half of the fitted maximal effect; on the % scale 0 is the no-effect control and ±100 the full control effect; nearly all actives have a fitted effect of over 60% in size
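72 h, 37 °C compound treatment of KB-3-1 parental cells; CellTiter-Glo added, 10 min, luminescence read. Data corrected against DMSO-only plates and normalized before curve fitting.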
KCNH2 3.1 block: inhibitors of human KCNH2 3.1 potassium channel isoform; U2OS KCNH2 3.1, thallium flux FluxOr; hits give low values; activity change, % (tested at about 1.8 µM); 340,000 tested, 0.95% active; AID 720553;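 active means maximum activity change below -70%; inconclusive means maximum activity change from -70% to -50%; inactive means maximum activity change above -50%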;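 further: thallium influx rate constant from kinetic fluorescence after stimulation buffer; on the % scale 0 is the no-effect control and ±100 the full control effect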
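U2OS cells transduced with KCNH2 3.1 mutant virus (1.77 x 10^8 /mL, 4 h), plated overnight at 37 C, loaded 45 min with FluxOr dye plus Red40 quencher. Thallium flux rate constant from kinetic reads after stimulation buffer, normalised to controls.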
MCF10A rereplic: DNA re-replication induction in MCF 10a cells | 350,000 tested, 2.9% active | Potency, µM (highest dose often 46.1 µM), inactives show at the highest dose activity, positive = re-replication, most hits filed as activators | AID 624296 | MCF 10A DNA re-replication, Hoechst nuclear intensity, 48 h; further: potency means the concentration at half of the fitted maximal effect; % of control where 0% means no effect; nearly all actives have a fitted effect of over 50% in size
KB-V1 MDR tox: kills drug-selected multidrug resistant KB-V1 cells; KB-V1 MDR cells viability, CellTiter-Glo, 72 h; Potency, µM (titrated, usually from 46.1 µM), hits mostly cytotoxic; 400,000 tested, 3.4% active; further: potency means the concentration at half of the fitted maximal effect; on the % scale 0 is the no-effect control and ±100 the full control effect; nearly all actives have a fitted effect of over 60% in size
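qHTS viability screen in drug-selected KB-V1 MDR cells: 72 h compound treatment at 37 degrees C, ATP luminescence end point.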
KCNH2 WT inh: inhibitors of human wildtype KCNH2 potassium channel; U2OS, BacMam KCNH2, thallium flux FluxOr; hits give low values; activity change, % at 1.84 µM; 340,000 tested, 0.37% active;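 active means maximum activity change below -70%; inconclusive means maximum activity change between -70% and -50%; inactive means maximum activity change above -50%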; further: on the % scale 0 is the no-effect control and ±100 the full control effect
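U2OS cells were transduced with wild-type KCNH2 virus (2.03 x 10^8 / mL) for 4 h at room temperature, then cultured overnight at 37 C. Thallium flux was read with FluxOr dye. Rate constants were normalized to DMSO controls.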
* = called active by the depositor. The list is not random: actives were taken first. Their share in the collection is about 7.6%. Unless noted, the call rests on the fitted dose curve; in most records, active means well fitted curve in the direction sought with a large enough effect; inconclusive means small, poorly fitted or top-dose-only effect, or another doubt; inactive means no such curve, though single readings can be large; an effect the other way counts as inactive or inconclusive.

`COc1cc2c(cc1OC)C(c1oc(-c3ccc(-c4cc(Cl)ccc4Cl)o3)cc1C)=NCC2` gave KB-3-1 cytotox inconclusive and KB-V1 MDR tox inactive.
CCCc1cc2c(OC(=O)CC)c(-c3ccc(C(=O)OCC)o3)c(=O)oc2cc1OC was read as SW480 rereplic inconclusive, KB-3-1 cytotox inactive, KCNH2 3.1 block 26.6, MCF10A rereplic 20.6µM*, KB-V1 MDR tox inactive and KCNH2 WT inh -9.3.
For Cc1ccccc1OCCC(=O)Nc1ccccc1C(=O)N1CCCCC1 the results were SW480 rereplic -9.4%, KB-3-1 cytotox inactive, KCNH2 3.1 block -16.6, MCF10A rereplic 6.3%, KB-V1 MDR tox 8.2µM* and KCNH2 WT inh -3.3.
CS(=O)(=O)N1CCN(Cc2cc3nc(-c4cccc5[nH]ncc45)nc(N4CCOCC4)c3s2)CC1 was read as KB-3-1 cytotox 5.01µM* and KB-V1 MDR tox inconclusive.
For COc1ccc(OCC(=O)NNC(=O)c2ccc3c(=O)n4c(nc3c2)CCC4)cc1 the results were SW480 rereplic -1.6%, KB-3-1 cytotox inactive, KCNH2 3.1 block -4.0, MCF10A rereplic -0.5%, KB-V1 MDR tox inconclusive and KCNH2 WT inh 3.0.
COc1ccc(-c2sc3ccc(OC)cc3c2C#CCCO)cc1 was read as SW480 rereplic 6.0%, KB-3-1 cytotox inactive, MCF10A rereplic inconclusive and KB-V1 MDR tox inactive.
`CCOc1ccccc1NC(=O)Nc1ccc(Cl)cc1` gave SW480 rereplic inconclusive, KB-3-1 cytotox 23.1µM*, KCNH2 3.1 block -13.9, MCF10A rereplic 20.0%, KB-V1 MDR tox 23.1µM* and KCNH2 WT inh 3.1.
Cc1ccccc1S(=O)(=O)Cc1ccc(C(=O)N(C)C2CCCCC2)o1 was read as SW480 rereplic -16.8%, KB-3-1 cytotox inactive, KCNH2 3.1 block -12.3, MCF10A rereplic 17.0%, KB-V1 MDR tox inactive and KCNH2 WT inh 2.0.
CCOC(=O)C1=C(N)n2c(s/c(=C/c3ccco3)c2=O)=C(C(=O)OC)C1c1ccco1 (stereo unspecified) was read as SW480 rereplic 13µM*, KB-3-1 cytotox 8.2µM*, KCNH2 3.1 block 2.2, MCF10A rereplic 6.51µM*, KB-V1 MDR tox inconclusive and KCNH2 WT inh -1.8.
`Clc1ccccc1Cn1nnc2c(Nc3ccccc3)ncnc21` gave SW480 rereplic -2.5%, KB-3-1 cytotox inactive, KCNH2 3.1 block -33.2, MCF10A rereplic 13µM*, KB-V1 MDR tox inactive and KCNH2 WT inh 22.0.
Screening COc1ccccc1-c1cc(C(=O)Nc2cccnc2Cl)no1 returned SW480 rereplic 8.1%, KB-3-1 cytotox inactive, KCNH2 3.1 block 11.0, MCF10A rereplic -9.5%, KB-V1 MDR tox inactive and KCNH2 WT inh 5.5.
For C=CCN(c1ccccc1)S(=O)(=O)c1cccc(C(=O)Nc2cc(C)ccn2)c1 the results were SW480 rereplic inconclusive, KB-3-1 cytotox inconclusive, KCNH2 3.1 block -3.2, MCF10A rereplic 19.1%, KB-V1 MDR tox inconclusive and KCNH2 WT inh 27.5.
For CC(=O)N/N=C/c1cc([N+](=O)[O-])ccc1OCCOc1ccccc1 the results were SW480 rereplic 20.6µM*, KB-3-1 cytotox inactive, KCNH2 3.1 block 12.6, MCF10A rereplic 3.6%, KB-V1 MDR tox inactive and KCNH2 WT inh 21.5.
Screening Cc1cc(Cl)ccc1OCC(=O)NCc1ccncc1 returned SW480 rereplic -3.5%, KB-3-1 cytotox inactive, KCNH2 3.1 block -0.2, MCF10A rereplic -7.5%, KB-V1 MDR tox inconclusive and KCNH2 WT inh -8.1.
Screening CC(NCc1ccc2c(c1)OCO2)C(=O)N1CCc2ccccc21 (stereo unspecified) returned SW480 rereplic inconclusive, KB-3-1 cytotox inactive, KCNH2 3.1 block 12.9, MCF10A rereplic -70.5%, KB-V1 MDR tox 5.17µM* and KCNH2 WT inh -0.5.
`CCc1nc(N2CCCCC2C)c2oc3ccccc3c2n1` (stereo unspecified) gave SW480 rereplic inconclusive, KB-3-1 cytotox inconclusive, KCNH2 3.1 block -10.5, MCF10A rereplic inconclusive, KB-V1 MDR tox 7.31µM* and KCNH2 WT inh -16.6.
`Cc1cc(C(=O)CSc2nnc(-c3ccccc3)n2C)c(C)n1C` gave SW480 rereplic -8.2%, KB-3-1 cytotox inactive, KCNH2 3.1 block 14.1, MCF10A rereplic -0.7%, KB-V1 MDR tox 7.31µM* and KCNH2 WT inh 8.6.
CC1=NN(S(=O)(=O)c2ccc(Cl)cc2Cl)C(=O)c2ccccc2O1 was read as SW480 rereplic 1.7%, KB-3-1 cytotox inactive, KCNH2 3.1 block 24.2, MCF10A rereplic 3.3%, KB-V1 MDR tox inactive and KCNH2 WT inh 7.4.
For Oc1c(N=Nc2ccccn2)ccc2ccccc12 the results were SW480 rereplic inconclusive, KB-3-1 cytotox 1.16µM*, KCNH2 3.1 block 13.0, MCF10A rereplic 13µM*, KB-V1 MDR tox inconclusive and KCNH2 WT inh 18.5.
Screening COc1ccc(S(=O)(=O)N2CCN(C(=S)Nc3ccc(S(N)(=O)=O)cc3)CC2)cc1 returned SW480 rereplic -1.1%, KB-3-1 cytotox inactive, KCNH2 3.1 block -3.4, MCF10A rereplic -0.9%, KB-V1 MDR tox inactive and KCNH2 WT inh 0.7.
N#C/C(=C\c1cn(Cc2cccc(F)c2)c2ccccc12)C(=O)NCc1ccco1 was read as KB-3-1 cytotox inactive, KCNH2 3.1 block -4.9, MCF10A rereplic 13µM*, KB-V1 MDR tox inactive and KCNH2 WT inh -5.4.
For CC1(C)Cc2c(sc3nc[nH]c(=O)c23)CO1 the results were SW480 rereplic 5.17µM*, KB-3-1 cytotox inactive, KCNH2 3.1 block 13.0, MCF10A rereplic -9.9%, KB-V1 MDR tox inactive and KCNH2 WT inh -0.5.
CC1(C)Cc2c(cnn2-c2ccccc2)C(NC(=O)c2ccoc2)C1 (stereo unspecified) was read as SW480 rereplic 1.2%, KB-3-1 cytotox inactive, KCNH2 3.1 block -40.7, MCF10A rereplic 6.1%, KB-V1 MDR tox inconclusive and KCNH2 WT inh inconclusive.
`COc1cc2c(cc1OC)C1=C(C#N)CCC(=O)N1CC2` gave SW480 rereplic -6.7%, KB-3-1 cytotox 16.4µM*, KCNH2 3.1 block 20.8, MCF10A rereplic 1.8%, KB-V1 MDR tox 4.61µM* and KCNH2 WT inh -6.5.
`CC1=C(C(=O)OC2CCCCCCC2)C(c2cc3c(cc2Br)OCO3)CC(=O)N1` (stereo unspecified) gave SW480 rereplic inconclusive, KB-3-1 cytotox inconclusive, KCNH2 3.1 block -3.0, MCF10A rereplic 5.8µM*, KB-V1 MDR tox inactive and KCNH2 WT inh -17.0.
CC1(C)OC1COc1c2ccoc2cc2oc(=O)ccc12 (stereo unspecified) was read as SW480 rereplic -31.0%, KB-3-1 cytotox inactive, KCNH2 3.1 block 9.0, MCF10A rereplic inconclusive, KB-V1 MDR tox inactive and KCNH2 WT inh -7.1.
